Measured values as given in the supplement of paper PMC11732987, “Enantioselective OTUD7B fragment discovery through chemoproteomics screening and high-throughput optimisation” (Communications Chemistry, 2025).

What was measured:
Test in all cases: log2 ratio of Biotin-Ahx-Ub-VS probe labelling (fragment/DMSO); higher = less target engagement (more negative = stronger competition), active = hit call of the paper (q ≤ 0.05, log2 ratio ≤ -1)
Details in all cases: compound concentration: 200 uM; treatment time: 3 h
[1] = target: T1, USP42 (UniProt Q9H9J4)
T1 sequence (whole entry): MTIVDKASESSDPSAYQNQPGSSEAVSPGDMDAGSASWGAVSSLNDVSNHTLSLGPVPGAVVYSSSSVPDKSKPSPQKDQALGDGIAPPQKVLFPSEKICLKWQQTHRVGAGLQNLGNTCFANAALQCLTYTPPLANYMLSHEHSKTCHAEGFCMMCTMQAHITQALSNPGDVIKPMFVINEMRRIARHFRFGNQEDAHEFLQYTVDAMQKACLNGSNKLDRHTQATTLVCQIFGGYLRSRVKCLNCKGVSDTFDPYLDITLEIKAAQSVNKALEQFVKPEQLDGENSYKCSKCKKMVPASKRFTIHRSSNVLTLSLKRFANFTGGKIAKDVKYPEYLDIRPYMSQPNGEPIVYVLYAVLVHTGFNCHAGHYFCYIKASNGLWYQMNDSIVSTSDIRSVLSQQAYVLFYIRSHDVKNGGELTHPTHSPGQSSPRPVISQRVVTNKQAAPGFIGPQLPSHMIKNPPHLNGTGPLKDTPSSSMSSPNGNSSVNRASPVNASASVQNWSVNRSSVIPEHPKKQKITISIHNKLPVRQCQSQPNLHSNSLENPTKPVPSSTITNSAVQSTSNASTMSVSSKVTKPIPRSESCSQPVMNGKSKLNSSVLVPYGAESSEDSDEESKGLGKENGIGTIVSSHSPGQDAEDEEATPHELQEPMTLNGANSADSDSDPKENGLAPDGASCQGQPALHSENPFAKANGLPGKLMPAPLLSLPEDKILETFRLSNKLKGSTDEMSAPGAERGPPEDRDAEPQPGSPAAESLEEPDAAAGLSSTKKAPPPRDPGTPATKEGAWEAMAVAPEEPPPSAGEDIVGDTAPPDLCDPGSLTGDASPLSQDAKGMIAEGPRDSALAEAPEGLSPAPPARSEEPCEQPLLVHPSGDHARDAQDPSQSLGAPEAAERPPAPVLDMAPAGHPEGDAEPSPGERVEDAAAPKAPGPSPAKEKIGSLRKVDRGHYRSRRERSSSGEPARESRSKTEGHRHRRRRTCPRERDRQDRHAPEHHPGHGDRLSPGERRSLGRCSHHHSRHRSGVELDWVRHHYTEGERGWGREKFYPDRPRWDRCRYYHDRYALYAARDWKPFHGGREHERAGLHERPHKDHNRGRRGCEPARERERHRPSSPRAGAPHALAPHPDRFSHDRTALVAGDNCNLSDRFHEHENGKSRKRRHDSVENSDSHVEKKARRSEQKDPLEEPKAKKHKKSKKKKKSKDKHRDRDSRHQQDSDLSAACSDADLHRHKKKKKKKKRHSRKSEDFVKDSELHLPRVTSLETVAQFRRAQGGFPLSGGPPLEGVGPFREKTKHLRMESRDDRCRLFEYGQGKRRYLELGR
Outline: (§1)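 HEK293T lysate, 495 µg per sample in Tris/CHAPS/IGEPAL buffer with protease inhibitors, was treated in triplicate with fragment at 200 µM or vehicle for 3 h and then with Biotin-Ahx-Ub-VS at 0.5 µM final for 1 h. Labelled DUBs were NeutrAvidin-enriched, digested with LysC and trypsin, and run by diaPASEF LC-MS/MS. Spectronaut label-free quantities were global-median-normalised, and values are average log2 fragment/vehicle ratios by unpaired t-test on proteins with ≥2 unique peptides.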

[2] = target: USP46 (UniProt P62068)
Chain of USP46 (P62068 whole entry): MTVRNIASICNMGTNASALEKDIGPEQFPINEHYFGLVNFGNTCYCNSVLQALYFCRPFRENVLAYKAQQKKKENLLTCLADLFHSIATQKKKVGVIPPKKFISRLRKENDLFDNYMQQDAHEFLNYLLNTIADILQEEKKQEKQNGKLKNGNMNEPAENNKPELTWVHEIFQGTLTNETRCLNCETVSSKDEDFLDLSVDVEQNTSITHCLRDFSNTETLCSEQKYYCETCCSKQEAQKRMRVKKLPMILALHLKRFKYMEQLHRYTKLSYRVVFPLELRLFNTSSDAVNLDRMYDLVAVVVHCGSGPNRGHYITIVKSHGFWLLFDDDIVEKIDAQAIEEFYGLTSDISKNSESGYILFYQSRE
Outline: as §1

[3] = target: T2, USP47 (UniProt Q96K76)
T2 sequence (whole entry): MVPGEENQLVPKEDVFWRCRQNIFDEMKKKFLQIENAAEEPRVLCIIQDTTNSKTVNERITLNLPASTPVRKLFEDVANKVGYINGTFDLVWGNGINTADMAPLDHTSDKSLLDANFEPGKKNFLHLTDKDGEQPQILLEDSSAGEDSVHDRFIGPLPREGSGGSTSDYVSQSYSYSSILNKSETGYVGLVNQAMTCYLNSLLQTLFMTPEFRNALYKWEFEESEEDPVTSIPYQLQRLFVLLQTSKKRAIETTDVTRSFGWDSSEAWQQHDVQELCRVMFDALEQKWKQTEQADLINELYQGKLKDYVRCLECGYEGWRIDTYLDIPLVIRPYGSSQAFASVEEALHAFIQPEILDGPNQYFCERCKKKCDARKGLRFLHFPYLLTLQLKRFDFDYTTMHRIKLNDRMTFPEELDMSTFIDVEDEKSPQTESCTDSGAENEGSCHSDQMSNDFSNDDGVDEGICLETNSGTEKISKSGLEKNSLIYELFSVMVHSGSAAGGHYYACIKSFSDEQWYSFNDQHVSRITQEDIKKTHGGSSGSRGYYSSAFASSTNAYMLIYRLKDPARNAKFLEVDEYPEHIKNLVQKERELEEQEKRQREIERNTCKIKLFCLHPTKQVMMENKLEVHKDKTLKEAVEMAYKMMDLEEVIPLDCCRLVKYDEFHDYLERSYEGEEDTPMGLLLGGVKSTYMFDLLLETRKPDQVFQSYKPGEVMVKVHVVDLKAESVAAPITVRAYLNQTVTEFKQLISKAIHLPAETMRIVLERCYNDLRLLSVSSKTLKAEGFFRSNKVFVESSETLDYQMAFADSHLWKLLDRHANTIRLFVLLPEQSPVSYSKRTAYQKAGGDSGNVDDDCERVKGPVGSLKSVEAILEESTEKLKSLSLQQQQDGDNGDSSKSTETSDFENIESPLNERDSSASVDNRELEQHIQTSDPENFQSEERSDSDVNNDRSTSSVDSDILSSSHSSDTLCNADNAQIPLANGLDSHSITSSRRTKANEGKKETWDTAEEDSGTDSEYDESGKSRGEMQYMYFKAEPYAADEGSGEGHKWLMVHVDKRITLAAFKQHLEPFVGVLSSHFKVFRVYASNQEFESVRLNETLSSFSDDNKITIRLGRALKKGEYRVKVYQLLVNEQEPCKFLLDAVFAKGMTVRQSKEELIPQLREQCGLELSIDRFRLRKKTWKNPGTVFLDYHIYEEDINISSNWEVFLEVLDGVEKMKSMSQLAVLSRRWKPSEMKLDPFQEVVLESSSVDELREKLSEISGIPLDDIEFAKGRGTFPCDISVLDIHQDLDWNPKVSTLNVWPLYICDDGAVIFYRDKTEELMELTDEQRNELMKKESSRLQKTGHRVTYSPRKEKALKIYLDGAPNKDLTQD
Outline: as §1

[4] = target: T3, USP48 (UniProt Q86UV5)
T3 sequence (whole entry): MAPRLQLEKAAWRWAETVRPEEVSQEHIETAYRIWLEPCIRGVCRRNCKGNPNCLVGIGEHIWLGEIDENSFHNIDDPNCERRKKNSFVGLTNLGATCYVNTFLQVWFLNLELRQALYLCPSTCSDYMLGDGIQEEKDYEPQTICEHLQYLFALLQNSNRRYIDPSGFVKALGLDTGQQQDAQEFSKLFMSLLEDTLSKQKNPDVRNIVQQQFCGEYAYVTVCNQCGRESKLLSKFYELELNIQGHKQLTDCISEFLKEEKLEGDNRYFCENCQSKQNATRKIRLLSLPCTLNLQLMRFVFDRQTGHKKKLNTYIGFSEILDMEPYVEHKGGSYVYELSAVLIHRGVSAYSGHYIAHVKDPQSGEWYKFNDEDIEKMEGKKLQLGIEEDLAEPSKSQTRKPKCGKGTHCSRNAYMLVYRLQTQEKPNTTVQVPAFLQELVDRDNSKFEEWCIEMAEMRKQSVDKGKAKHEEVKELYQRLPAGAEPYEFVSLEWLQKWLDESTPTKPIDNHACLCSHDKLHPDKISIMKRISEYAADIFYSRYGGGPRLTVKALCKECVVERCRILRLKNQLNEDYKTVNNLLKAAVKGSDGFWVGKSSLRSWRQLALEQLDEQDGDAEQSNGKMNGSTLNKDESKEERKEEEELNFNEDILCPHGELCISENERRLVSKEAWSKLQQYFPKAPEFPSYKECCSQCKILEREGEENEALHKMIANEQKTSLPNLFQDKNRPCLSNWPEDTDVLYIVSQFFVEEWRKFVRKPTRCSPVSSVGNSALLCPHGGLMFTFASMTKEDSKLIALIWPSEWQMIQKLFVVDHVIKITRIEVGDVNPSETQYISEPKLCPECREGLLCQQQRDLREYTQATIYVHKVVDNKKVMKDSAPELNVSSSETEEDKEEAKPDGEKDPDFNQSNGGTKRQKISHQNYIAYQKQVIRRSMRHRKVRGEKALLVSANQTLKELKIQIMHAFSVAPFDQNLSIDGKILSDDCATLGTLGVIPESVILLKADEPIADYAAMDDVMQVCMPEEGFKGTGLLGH
Outline: as §1

[5] = target: T4, USP5 (UniProt P45974)
T4 sequence (whole entry): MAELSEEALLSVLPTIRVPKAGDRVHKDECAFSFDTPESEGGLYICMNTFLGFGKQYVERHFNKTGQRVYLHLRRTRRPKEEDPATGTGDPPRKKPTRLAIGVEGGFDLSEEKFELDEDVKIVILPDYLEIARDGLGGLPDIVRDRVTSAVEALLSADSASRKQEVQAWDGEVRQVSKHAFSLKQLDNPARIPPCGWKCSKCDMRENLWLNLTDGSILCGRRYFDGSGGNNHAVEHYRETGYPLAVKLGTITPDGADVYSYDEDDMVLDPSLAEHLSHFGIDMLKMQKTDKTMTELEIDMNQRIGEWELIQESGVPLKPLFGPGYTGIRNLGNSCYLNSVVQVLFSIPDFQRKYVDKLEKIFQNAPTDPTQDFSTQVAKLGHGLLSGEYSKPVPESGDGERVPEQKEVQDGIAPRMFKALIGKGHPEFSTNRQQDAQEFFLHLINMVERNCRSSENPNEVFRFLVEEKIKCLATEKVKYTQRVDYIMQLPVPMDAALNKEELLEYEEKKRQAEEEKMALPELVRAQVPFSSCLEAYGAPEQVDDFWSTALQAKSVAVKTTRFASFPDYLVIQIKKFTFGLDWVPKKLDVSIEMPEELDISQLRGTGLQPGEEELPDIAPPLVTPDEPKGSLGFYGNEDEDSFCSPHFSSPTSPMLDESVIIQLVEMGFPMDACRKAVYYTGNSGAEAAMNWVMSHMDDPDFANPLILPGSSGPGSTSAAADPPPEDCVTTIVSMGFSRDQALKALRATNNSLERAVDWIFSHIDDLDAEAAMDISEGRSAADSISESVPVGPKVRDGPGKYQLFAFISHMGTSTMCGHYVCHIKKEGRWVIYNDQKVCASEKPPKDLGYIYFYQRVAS
Outline: as §1

[6] = target: USP54 (UniProt Q70EL1)
Chain of USP54 (Q70EL1 whole entry): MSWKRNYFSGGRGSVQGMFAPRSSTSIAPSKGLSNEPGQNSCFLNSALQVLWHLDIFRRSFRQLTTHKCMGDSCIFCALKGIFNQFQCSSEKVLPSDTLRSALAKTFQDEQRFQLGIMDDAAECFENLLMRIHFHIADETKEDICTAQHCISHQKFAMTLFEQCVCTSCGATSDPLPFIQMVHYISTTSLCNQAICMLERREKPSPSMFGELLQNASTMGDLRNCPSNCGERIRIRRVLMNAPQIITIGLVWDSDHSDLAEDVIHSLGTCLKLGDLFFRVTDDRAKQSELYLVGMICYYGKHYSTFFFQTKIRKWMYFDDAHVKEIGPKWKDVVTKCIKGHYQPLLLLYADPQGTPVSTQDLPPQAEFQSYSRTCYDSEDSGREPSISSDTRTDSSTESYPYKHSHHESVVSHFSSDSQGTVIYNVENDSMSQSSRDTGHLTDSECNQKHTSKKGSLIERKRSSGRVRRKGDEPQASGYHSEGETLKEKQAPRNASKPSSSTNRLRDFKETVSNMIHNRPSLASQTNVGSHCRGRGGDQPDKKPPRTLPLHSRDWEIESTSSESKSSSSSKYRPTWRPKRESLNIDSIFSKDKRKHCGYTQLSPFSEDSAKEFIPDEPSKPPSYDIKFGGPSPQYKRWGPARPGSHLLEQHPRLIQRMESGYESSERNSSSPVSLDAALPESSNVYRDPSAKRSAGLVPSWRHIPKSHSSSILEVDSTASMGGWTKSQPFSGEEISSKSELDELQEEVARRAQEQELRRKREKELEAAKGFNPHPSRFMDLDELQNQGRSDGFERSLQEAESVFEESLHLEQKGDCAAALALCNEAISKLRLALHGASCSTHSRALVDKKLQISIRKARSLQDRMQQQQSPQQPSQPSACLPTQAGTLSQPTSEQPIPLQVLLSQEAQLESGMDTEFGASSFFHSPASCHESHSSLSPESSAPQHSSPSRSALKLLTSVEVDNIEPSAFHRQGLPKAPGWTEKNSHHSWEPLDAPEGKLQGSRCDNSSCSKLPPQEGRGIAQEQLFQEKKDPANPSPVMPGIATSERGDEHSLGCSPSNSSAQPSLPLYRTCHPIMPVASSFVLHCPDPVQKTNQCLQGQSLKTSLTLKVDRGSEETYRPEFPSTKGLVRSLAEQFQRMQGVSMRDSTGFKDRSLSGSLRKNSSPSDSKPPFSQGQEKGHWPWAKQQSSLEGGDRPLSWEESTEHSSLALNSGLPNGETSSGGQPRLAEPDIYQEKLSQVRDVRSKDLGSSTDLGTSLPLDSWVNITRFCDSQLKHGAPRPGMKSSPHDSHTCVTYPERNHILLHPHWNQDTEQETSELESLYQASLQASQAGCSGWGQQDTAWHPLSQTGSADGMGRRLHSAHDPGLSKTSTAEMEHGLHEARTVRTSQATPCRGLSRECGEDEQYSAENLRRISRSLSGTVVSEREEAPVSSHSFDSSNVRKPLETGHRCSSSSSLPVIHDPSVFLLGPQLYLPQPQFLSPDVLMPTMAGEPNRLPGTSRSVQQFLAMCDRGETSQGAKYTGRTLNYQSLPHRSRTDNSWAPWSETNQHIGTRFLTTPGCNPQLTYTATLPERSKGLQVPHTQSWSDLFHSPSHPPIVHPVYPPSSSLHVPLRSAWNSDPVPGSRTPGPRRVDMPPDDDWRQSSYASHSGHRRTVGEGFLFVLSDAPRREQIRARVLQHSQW
Outline: as §1

[7] = target: USP7 (UniProt Q93009)
Chain of USP7 (Q93009 whole entry, looked up): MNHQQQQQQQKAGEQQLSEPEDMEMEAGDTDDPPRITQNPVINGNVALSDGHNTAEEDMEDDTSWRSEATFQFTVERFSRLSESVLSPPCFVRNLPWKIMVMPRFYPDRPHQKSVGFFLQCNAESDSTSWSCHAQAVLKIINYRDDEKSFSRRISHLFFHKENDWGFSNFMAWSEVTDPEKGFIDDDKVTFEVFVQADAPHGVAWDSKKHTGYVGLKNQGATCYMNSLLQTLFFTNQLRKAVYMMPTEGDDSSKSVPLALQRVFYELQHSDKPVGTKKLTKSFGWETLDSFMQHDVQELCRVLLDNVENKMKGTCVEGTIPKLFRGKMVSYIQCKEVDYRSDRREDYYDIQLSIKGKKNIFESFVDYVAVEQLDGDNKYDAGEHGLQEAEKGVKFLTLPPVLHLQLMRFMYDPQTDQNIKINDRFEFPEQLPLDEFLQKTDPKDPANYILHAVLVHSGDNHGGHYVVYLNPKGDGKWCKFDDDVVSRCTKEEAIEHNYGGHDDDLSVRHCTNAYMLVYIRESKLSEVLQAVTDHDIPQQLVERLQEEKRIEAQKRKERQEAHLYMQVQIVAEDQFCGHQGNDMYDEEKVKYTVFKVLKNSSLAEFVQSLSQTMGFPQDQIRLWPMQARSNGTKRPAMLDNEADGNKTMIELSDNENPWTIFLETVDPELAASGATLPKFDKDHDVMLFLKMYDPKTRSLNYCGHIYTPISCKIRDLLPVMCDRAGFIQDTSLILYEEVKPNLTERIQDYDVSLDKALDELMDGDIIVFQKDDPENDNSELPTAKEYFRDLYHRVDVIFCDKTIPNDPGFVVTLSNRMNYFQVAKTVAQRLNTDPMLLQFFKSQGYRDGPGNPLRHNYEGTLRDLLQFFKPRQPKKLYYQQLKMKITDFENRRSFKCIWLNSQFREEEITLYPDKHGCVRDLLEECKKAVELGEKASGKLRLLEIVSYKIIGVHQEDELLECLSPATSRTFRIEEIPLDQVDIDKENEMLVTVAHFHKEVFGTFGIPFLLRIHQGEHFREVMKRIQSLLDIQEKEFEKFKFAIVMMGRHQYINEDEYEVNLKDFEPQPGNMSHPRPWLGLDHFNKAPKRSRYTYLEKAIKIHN
Outline: as §1

[8] = target: T5, USP8 (UniProt P40818)
T5 sequence (whole entry): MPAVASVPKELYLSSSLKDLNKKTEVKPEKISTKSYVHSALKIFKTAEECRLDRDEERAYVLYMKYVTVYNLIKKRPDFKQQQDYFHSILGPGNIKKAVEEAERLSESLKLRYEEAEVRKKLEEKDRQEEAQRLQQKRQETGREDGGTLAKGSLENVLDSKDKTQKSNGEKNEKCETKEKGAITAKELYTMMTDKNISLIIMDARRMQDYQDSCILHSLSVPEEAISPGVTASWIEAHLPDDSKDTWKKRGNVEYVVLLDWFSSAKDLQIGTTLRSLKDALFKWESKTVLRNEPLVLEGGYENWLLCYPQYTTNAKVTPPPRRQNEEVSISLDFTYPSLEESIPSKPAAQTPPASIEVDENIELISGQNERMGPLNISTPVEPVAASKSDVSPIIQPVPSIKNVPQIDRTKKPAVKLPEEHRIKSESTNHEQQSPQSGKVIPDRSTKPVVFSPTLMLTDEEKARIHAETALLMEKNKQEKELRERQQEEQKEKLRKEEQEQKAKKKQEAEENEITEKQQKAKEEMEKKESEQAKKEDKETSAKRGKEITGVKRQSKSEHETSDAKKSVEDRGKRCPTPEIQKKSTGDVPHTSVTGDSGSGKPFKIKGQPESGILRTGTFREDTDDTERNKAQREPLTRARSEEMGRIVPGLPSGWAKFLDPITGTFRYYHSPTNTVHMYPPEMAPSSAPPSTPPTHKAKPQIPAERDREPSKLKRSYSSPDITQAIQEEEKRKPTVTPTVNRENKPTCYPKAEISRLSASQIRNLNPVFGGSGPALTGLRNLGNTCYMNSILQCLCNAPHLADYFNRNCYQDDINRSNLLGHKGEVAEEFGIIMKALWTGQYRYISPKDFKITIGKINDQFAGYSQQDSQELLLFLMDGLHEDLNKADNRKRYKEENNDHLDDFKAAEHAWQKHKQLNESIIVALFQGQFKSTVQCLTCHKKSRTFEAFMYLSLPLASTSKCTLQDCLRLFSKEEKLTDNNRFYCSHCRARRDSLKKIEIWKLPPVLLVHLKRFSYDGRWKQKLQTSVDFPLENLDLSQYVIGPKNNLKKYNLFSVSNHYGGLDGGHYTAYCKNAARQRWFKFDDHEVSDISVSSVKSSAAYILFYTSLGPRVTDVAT
Outline: as §1

[9] = target: USP9X (UniProt Q93008)
Outline: as §1

[10] = target: UniProt O00487
Chain of UniProt O00487 (O00487 whole entry): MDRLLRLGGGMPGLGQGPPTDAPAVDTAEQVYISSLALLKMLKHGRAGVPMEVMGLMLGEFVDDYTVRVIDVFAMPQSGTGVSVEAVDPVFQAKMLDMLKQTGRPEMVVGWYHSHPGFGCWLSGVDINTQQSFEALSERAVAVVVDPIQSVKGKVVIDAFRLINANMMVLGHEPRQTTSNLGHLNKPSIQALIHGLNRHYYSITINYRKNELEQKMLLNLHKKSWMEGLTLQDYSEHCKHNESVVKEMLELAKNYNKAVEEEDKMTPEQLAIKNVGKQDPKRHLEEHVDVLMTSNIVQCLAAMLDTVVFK
Outline: as §1

Measured: log2 ratio of Biotin-Ahx-Ub-VS probe labelling

COCC[C@@H](NC(=O)CCl)c1ccccc1
inactive: [1] 0.331 | [2] 0.164 | [3] -0.122 | [4] -0.261 | [5] 0.0242 | [6] 0.235 | [7] -0.0296 | [8] -0.0978 | [9] -0.0244 | [10] -0.0153
